# Screening results deposited in PubChem BioAssay by National Center for Advancing Translational Sciences (NCATS).
# Compounds with a hit are over-represented: about 21% of the library has one in this group of screens.
# RORgamma inh – ROR gamma (mouse) transcription inhibition. P51450. Drosophila S2 Gal4-RORgamma UAS-luciferase reporter, 20 h. AID 2551. hit rate 5.4% among 310,000. Potency, µM (highest dose often 53.6 µM), inactives show top-dose activity change, negative = inhibition, usual class: inhibitors; further: potency means the concentration at half of the fitted maximal effect; nearly all actives have a fitted effect of over 60% in size
# Target sequence (P51450 whole entry, looked up, the tested form may be a part): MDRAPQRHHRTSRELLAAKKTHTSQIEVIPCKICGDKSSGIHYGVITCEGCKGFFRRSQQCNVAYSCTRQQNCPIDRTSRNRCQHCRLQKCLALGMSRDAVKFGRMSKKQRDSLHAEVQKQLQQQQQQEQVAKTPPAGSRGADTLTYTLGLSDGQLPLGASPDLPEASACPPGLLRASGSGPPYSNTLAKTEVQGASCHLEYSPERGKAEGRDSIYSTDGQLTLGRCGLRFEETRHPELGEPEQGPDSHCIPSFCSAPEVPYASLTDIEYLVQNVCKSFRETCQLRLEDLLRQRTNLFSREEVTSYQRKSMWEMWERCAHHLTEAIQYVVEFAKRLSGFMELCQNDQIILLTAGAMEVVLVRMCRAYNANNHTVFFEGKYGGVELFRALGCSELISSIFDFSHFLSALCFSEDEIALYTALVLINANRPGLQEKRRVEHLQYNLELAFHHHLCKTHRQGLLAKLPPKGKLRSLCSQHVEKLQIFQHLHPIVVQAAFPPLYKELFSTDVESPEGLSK
#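 Drosophila S2 cells stably expressing Gal4-DBD/mouse RORγ fusion under metallothionein promoter plus UAS-luciferase; compound 1 h, then 700 uM CuSO4 induction for 20 h at ambient temperature; inhibition read as reduced luminescence.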
# DT40 TDP1 CPT – DT40-hTDP1 cell growth loss with CPT. Potency, µM (doses to about 46.2 µM), for the others: top-dose activity change, negative = growth inhibition, most hits filed as inhibitors. chicken DT40 Tdp1-/-;hTDP1 cells + 20 nM CPT, ATP luminescence, 48 h. hit rate 12% among 420,000. AID 686979; further: potency means the concentration at half of the fitted maximal effect; nearly all actives have a fitted effect of over 55% in size
#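 Chicken DT40 Tdp1-/- cells stably complemented with human TDP1 were seeded at 400 cells/well in medium containing 20 nM camptothecin, exposed to pin-transferred compounds, and grown at 37 °C for at least 48 hr. Viability was read as ATP luminescence.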
# Gal4-VP16 FLuc – Gal4-VP16 reporter inhibition counter-screen | Drosophila S2 Gal4-VP16 UAS-luciferase, luminescence, 20 h | Potency, µM (top dose mostly 53.6 µM), for the others: at the highest dose activity, negative = inhibition, most hits filed as inhibitors | hit rate 3.5% among 310,000 | AID 2546;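 further: Gal4-VP16 expression switched on by copper sulfate through the metallothionein promoter; potency means the concentration at half of the fitted maximal effect; nearly all actives have a fitted effect of over 50% in size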
# TDP1 cell noCPT – qHTS for Inhibitors of human tyrosyl-DNA phosphodiesterase 1 (TDP1): qHTS in cells in absence of CPT | AID 686978, 2013 | Potency, µM (titrated, usually from 46.2 µM), without a hit: top-dose activity change, negative = growth inhibition, most hits filed as inhibitors | DT40 Tdp1-/- hTDP1 cells, no CPT, ATP luminescence, 48 h | hit rate 15% among 420,000; further: potency means the concentration at half of the fitted maximal effect; nearly all actives have a fitted effect of over 55% in size
#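 Growth kinetics read by CellTiter-Glo luminescence after ≥48 hr at 37 °C. Cells: DT40 Tdp1-/- stably carrying human TDP1, 400 per well, compound exposure in the absence of CPT (DMSO vehicle).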
# ELG1 DNA repair – blocks ELG1-dependent DNA repair in HEK293T cells; HEK293T ELG1-luciferase reporter, luminescence, 16 h; DNA damage induced by 5-fluorouridine; Potency, µM (doses to about 46.1 µM), for the others: top-dose activity change, negative = inhibition, hits mostly inhibitors; hit rate 2.3% among 330,000; further: potency means the concentration at half of the fitted maximal effect; nearly all actives have a fitted effect of over 55% in size
#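 Luminescence from the luciferase reporter, measured 30 min after ONE-Glo reagent at room temperature, was the read-out. Beforehand, 2,000 cells per well were exposed for 16 hr at 37 °C to 5-fluorouridine together with compound or vehicle.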
# IL1B secr inh – inflammasome signaling inhibition, IL-1 beta readout; THP-1 LPS/ATP IL-1B secretion, AlphaLISA, 16 h; stronger effect = lower value; activity change, % at 57.5 µM; hit rate 4.7% among 360,000; in the data active means activity change below about -50%; inconclusive means mostly about -30% to -49%
#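 THP-1 cells pretreated 1 hr with compounds (up to 57.5 uM final), then stimulated with LPS (250 ng/mL final) plus ATP (1.25 mM final); secreted IL-1B measured by AlphaLISA after 16 hr, decreased signal indicating inhibition.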
# Numbers without * were called inactive; u = inconclusive; x = no result given; [ ] = another dose, or the depositor's remark. Unless noted, the call rests on the fitted dose curve; in most records, active means well fitted curve in the direction sought with a large enough effect; inconclusive means small, poorly fitted or top-dose-only effect, or another doubt; inactive means no such curve, though single readings can be large; an effect the other way counts as inactive or inconclusive. On the % scale 0 is the no-effect control and ±100 the full control effect.
SMILES,RORgamma inh,DT40 TDP1 CPT,Gal4-VP16 FLuc,TDP1 cell noCPT,ELG1 DNA repair,IL1B secr inh
COc1ccc(S(=O)(=O)N2CCC3CC2c2cc(-c4ccc5c(c4)OCO5)ccc23)cc1 (stereo not given),x,u,x,-29.8%,x,33.3
O=S(=O)(c1cccs1)N1CCN(c2nc(-c3cccs3)nc3ccccc23)CC1,x,u,x,20µM*,x,x
CCCc1ccc2oc(C(=O)NCCN3CCCC(O)C3)c(C)c2c1 (stereo not given),x,u,x,u,u,-66.3*
CCc1ccccc1NC(=O)c1nnn(CC(=O)Nc2ccccc2C)c1N,0.8%,1.1%,-1.5%,6.6%,10.9%,17.5
COc1cccc(CNC(=O)[C@@H]2CCCN2C(=O)[C@H]2CCCCN2C(=O)c2c(F)cccc2F)c1,x,-27.3%,x,u,x,-0.4
O=C(Cc1csc(Nc2nc(=S)[nH]c3ccccc23)n1)NCCCN1CCN(c2ccccc2F)CC1,2µM*,8.2µM*,10µM*,14.6µM*,12.8%,-98.8*
Cc1ccn2c(-c3csc(NCc4ccco4)n3)c(C)nc2c1,12.6µM*,14.6µM*,u,18.4µM*,u,-19.8
O=C1CC(N2CCOCC2)=NN1c1ccc([N+](=O)[O-])cc1,u,u,1.6%,25.9µM*,-7.9%,-16.3
Cc1ccc(-c2nc3c(Cl)cc(Cl)cc3c(=O)n2O)cc1,u,u,u,18.4µM*,u,40.3
CC(=O)Oc1cc(C)cc2oc(=O)cc(-c3ccccc3)c12,u,-7.1%,4.9%,u,10.9%,20.5
Cc1ccc(S(=O)(=O)N2CCCCC2)cc1NC(=O)COC(=O)c1cccn1C,x,u,x,u,u,15.2
Cc1c(O)ccc(C(=O)CN2CCN(c3ccccc3)CC2)c1O,5.0%,u,-2.5%,23.1µM*,-13.0%,9.2
COc1ccc(CCN2CCCn3c2nc2c3c(=O)n(CC(C)C)c(=O)n2C)cc1OC,-7.7%,20.6µM*,-2.9%,13µM*,u,-0.9
COc1cc(C(C)=O)ccc1OCCCOc1cccc2cccnc12,u,18.4µM*,17.1%,u,8.0%,-11.0
CCc1nc2c(OCc3cccc(Cl)c3)cccn2c1N(C)C(=O)C1CC1,x,16.4µM*,x,u,x,-20.9
CC(=O)N1CCC2(CCN(Cc3nccs3)CC2)CC1,0.3%,-6.4%,-4.8%,-21.9%,x,x
CC[C@@H](C)[C@H](NC(=O)OCc1ccccc1)c1nnc([C@@H](NC(=O)OCc2ccccc2)[C@@H](C)CC)o1,-18.5%,u,-17.8%,u,-7.2%,-9.2
Cc1cc(C)c(S(=O)(=O)N2CCCCC2CCNC(=O)C(=O)NCc2ccco2)c(C)c1 (stereo not given),x,u,x,16.4µM*,u,u
Cc1ccc([N+](=O)[O-])c(C(=O)N/N=C/c2cccnc2)c1,-21.1%,3.4%,-24.6%,-11.5%,7.2%,-8.8
CN(C)c1ccc(NC(=O)CN2CCc3ccccc3C2)cc1,4.3%,2.5%,23.9%,-21.5%,u,-10.7
COc1cc([N+](=O)[O-])ccc1NC(=O)CSc1ccccn1,9.7%,x,14.5%,x,-8.7%,x
COc1ccc(NC(=S)Nc2ccccc2SC)c(OC)c1,11.2µM*,-26.6%,u,u,-6.6%,24.2
O=C(CCCc1nc2ccccc2s1)N1CCN(S(=O)(=O)c2cccs2)CC1,43.7%,u,-5.2%,-28.3%,u,37.9
COCCCN1C(=O)C(CC(=O)NCC2CCCCC2)CC(C(=O)N(C(C)C)C(C)C)=C1C (stereo not given),x,u,x,u,x,0.0
C=CCn1c(-c2ccccc2)nc2nc3ccccc3nc21,-2.6%,18.4µM*,4.1%,18.4µM*,3.3%,-7.2
SMILES,RORgamma inh,DT40 TDP1 CPT,Gal4-VP16 FLuc,TDP1 cell noCPT,ELG1 DNA repair,IL1B secr inh
O=C(NCCCCCCNC(=O)ON=C1CCCCC1)ON=C1CCCCC1,-1.5%,u,12.7%,u,x,x
O=C(NCCc1ccccc1)c1ccc2c(c1)N(Cc1c(F)cccc1Cl)C(=O)CS2,x,14.6µM*,x,9.2µM*,x,x
Nc1ccc(F)cc1F,-3.4%,x,-23.6%,x,x,x
O=c1cc(CN2CCN(Cc3ccccc3)CC2)c2cc(O)ccc2o1,-5.7%,u,-2.0%,u,u,24.2
COc1cc(NC(=S)NCc2cccnc2)c(OC)cc1Cl,-10.6%,-4.0%,-5.6%,-8.5%,u,-6.5
Cc1ccc(NC(=O)N2CCc3ccccc32)cc1C,u,7.1%,u,u,u,u
CC1CCC(NC(=O)c2ccc(NC3=NC4CS(=O)(=O)CC4S3)cc2)CC1 (stereo not given),-3.8%,1.7%,0.5%,4.1%,-3.2%,-9.0
CC(C)C[C@@H](CC(=O)N[C@@H](CCC(=O)O)CC(=O)O)NC(=O)[C@@H]1CCCC[C@H]1NC(=O)C[C@H](CCCN)NC(=O)C[C@H](Cc1c[nH]c2ccccc12)NC(=O)[C@@H]1CNCC[C@H]1N,2.2%,x,2.9%,x,x,x
CC(=Nc1ccccc1)C1=C(O)C(Cc2ccc(F)cc2)NC1=O (stereo not given),x,1.03µM*,x,1.16µM*,x,16.5
CCOC(=O)C1(CCOc2ccccc2)CCN(Cc2cccc(OC)c2)CC1,x,23.1µM*,x,14.6µM*,x,-8.3
CCOC(=O)c1nn(C)c2[nH]c(=O)n(C)c(=O)c12,x,u,x,2.4%,x,14.0
CCOC(=O)C1CCN(C(=O)CCCn2c(=O)c3cccn3c3cccnc32)CC1,12.4%,-1.6%,0.2%,-3.6%,-7.7%,-8.4
Cc1ccccc1CNc1ccc(C(CC(N)=O)NC(=O)c2ccccc2)cc1[N+](=O)[O-] (stereo not given),u,16.4µM*,-23.7%,23.1µM*,u,-78.4*
Cc1ccccc1-c1nnc(-c2ccc(Cl)cc2)o1,-32.1%,-20.5%,24.2%,-24.0%,u,16.7
O=C(NCC1CCCCC1)c1cc(S(=O)(=O)N2CCOCC2)ccc1F,x,-27.6%,x,u,6.9%,14.3
O=C(Nc1ccc(-n2cccn2)cc1)C1CCCCN1Cc1cccc2cccnc12 (stereo not given),-10.0%,u,0.0%,u,u,-50.3*
COc1cccc(-c2ccc3ncnc(NC4CCNCC4)c3c2)c1,2.9%,u,-5.6%,13µM*,x,x
CCOC(=O)C[C@H]1c2ccccc2S(=O)(=O)N1Cc1cc(OC)c(OC)c(OC)c1,x,14.6µM*,x,10.3µM*,x,0.0
Cc1cccc(NC(=O)CSc2nc(=O)n(Cc3ccco3)c3c2CCC3)c1C,x,-22.8%,x,u,x,x
CCOc1ccc(CCNC(=O)c2ccc3c(c2)c(C)c(C)n3Cc2ccccc2)cc1OCC,x,16.4µM*,x,13µM*,x,x
COc1ccc(C(=O)NN/C(C)=C/C(=O)C(F)(F)C(F)(F)C(F)(F)F)cc1,5.62µM*,-3.8%,5.62µM*,-21.4%,u,11.4
Cc1nn(Cc2c(Cl)cccc2Cl)c(Cl)c1/C=C/C(=O)OCC(=O)NCC(F)(F)F,u,u,5.6%,u,-0.2%,18.8
Cc1ccc(NC(=O)CCc2nnc3n(C)c(=O)c4sccc4n23)cc1C,x,-12.0%,x,-2.5%,x,x
